Holding throughout (settings): mRNA level, 48 h; actives raise or lower the signal
Read-out in one experiment: CYP2E1 (gene 1571)
Description: LTEA_HepaRG_CYP2E1: Life Technologies and Expression Analysis (LTEA) Assay for CYP2E1 using HepaRG (AID 2283485). In a few lines: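 Readout is qRT-PCR of CYP2E1 mRNA, normalized to three housekeeping genes and fitted bidirectionally against 0.5% DMSO. HepaRG cells were dosed 48 h at eight concentrations, highest 100 uM with half-log dilutions.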

Read-out in the next experiment: CYP4A11 (gene 1579)
The experiment is described as follows: LTEA_HepaRG_CYP4A11: Life Technologies and Expression Analysis (LTEA) Assay for CYP4A11 using HepaRG (AID 2283486). In a few lines: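 Human hepatic HepaRG cultures receive duplicate 48 h exposures across a concentration-response series topping at 100 uM. Expression changes in CYP4A11 are measured by qRT-PCR relative to DMSO controls.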

Read-out in experiment [1]: Cytochrome P450 3A4 (Homo sapiens) (UniProt P08684)
Description: LTEA_HepaRG_CYP3A4: Life Technologies and Expression Analysis (LTEA) Assay for CYP3A4 using HepaRG (AID 2283487). In outline:
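HepaRG, 48 h exposure, 8-pt CRC from 100 uM (half-log), 0.5% DMSO, duplicates; serum-free induction medium. Readout: CYP3A4 mRNA, qRT-PCR, ACTB/GAPDH/POLR2A normalization. Bidirectional fit vs DMSO.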

Read-out in experiment [2]: Pro-epidermal growth factor (Homo sapiens) (UniProt P01133)
Description: LTEA_HepaRG_EGF: Life Technologies and Expression Analysis (LTEA) Assay for Epidermal growth factor (EGF) using HepaRG (AID 2283489). In a few lines:
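Concentration-response mRNA assay: HepaRG cells dosed 48 h (max 100 uM, 0.5% DMSO), EGF measured by qRT-PCR and normalized to ACTB/GAPDH/POLR2A.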

Read-out in experiment [3]: Early growth response protein 1 (EGR1) transcription factor, EGR1 (gene 1958)
The experiment is described as follows: LTEA_HepaRG_EGR1: Life Technologies and Expression Analysis (LTEA) Assay for Early growth response protein 1 (EGR1) transcription factor using HepaRG (AID 2283490). In a few lines: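 EGR1 expression change in human HepaRG after 48 h chemical exposure, assessed by housekeeping-normalized qRT-PCR; concentration-response up to 100 uM, fitted in both directions against DMSO controls.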

Read-out in experiment [4]: Ezrin (EZR), EZR (gene 7430)
Description: LTEA_HepaRG_EZR: Life Technologies and Expression Analysis (LTEA) Assay for Ezrin (EZR) using HepaRG (AID 2283491). In outline: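 Read-out is EZR transcript level by qRT-PCR, normalized to three housekeeping genes and fitted bidirectionally against the DMSO control. Human HepaRG cells received test chemicals for 48 h at eight half-log concentrations up to 100 uM in 0.5% DMSO.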

Read-out in the next experiment: CYP3A5 (gene 1577)
Description: LTEA_HepaRG_CYP3A5: Life Technologies and Expression Analysis (LTEA) Assay for CYP3A5 using HepaRG (AID 2283493). In outline: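 Human HepaRG hepatic cells receive 48 h chemical treatment at eight concentrations (half-log steps from 100 uM) in 0.5% DMSO. Expression of CYP3A5 is quantified by Fluidigm qRT-PCR and normalized to three reference genes.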

Read-out in experiment [5]: Fatty Acid-Binding Protein 1 (FABP1), FABP1 (gene 2168)
The experiment is described as follows: LTEA_HepaRG_FABP1: Life Technologies and Expression Analysis (LTEA) Assay for Fatty Acid-Binding Protein 1 (FABP1) using HepaRG (AID 2283494). In a few lines:
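Values reflect bidirectional concentration-response fitting of FABP1 mRNA change against 0.5% DMSO controls. Human HepaRG cultures received eight half-log doses (top 100 uM) for 48 h; expression quantified by TaqMan qRT-PCR with housekeeping-gene normalization.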

Read-out in experiment [6]: Cytochrome P450 4A22 (Homo sapiens) (UniProt Q5TCH4)
The experiment is described as follows: LTEA_HepaRG_CYP4A22: Life Technologies and Expression Analysis (LTEA) Assay for Cytochrome P450 4A22 (CYP4A22) using HepaRG (AID 2283495). In a few lines: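 Concentration-response (8 points, max 100 uM, 0.5% DMSO) in human HepaRG liver cells after 48 h exposure. CYP4A22 mRNA by TaqMan qRT-PCR with housekeeping-gene normalization.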

Read-out in experiment [7]: Glutamate-cysteine ligase catalytic (GCLC), GCLC (gene 2729)
Description: LTEA_HepaRG_GCLC: Life Technologies and Expression Analysis (LTEA) Assay for Glutamate-cysteine ligase catalytic (GCLC) using HepaRG (AID 2283498). In a few lines:
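Oxidative-stress marker GCLC is measured as mRNA change in human HepaRG liver cells after 48 h chemical treatment in 0.5% DMSO, eight concentrations from 100 uM. Activity is fitted bidirectionally against vehicle.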

Read-out in experiment [8]: growth arrest and DNA damage 45 (GADD45G), GADD45G (gene 10912)
The experiment is described as follows: LTEA_HepaRG_GADD45G: Life Technologies and Expression Analysis (LTEA) Assay for growth arrest and DNA damage 45 (GADD45G) using HepaRG (AID 2283499). In outline:
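Concentration-response in HepaRG: 48 h dosing, 0.5% DMSO, highest level 100 uM. GADD45G expression by qRT-PCR, normalised to endogenous controls; bidirectional fit to DMSO.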

Read-out in experiment [9]: Glutathione S-transferase M3 (GSTM3), GSTM3 (gene 2947)
The experiment is described as follows: LTEA_HepaRG_GSTM3: Life Technologies and Expression Analysis (LTEA) Assay for Glutathione S-transferase M3 (GSTM3) using HepaRG (AID 2283501). In outline:
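Expression of GSTM3 is determined by qRT-PCR in human liver HepaRG cells treated 48 h with an 8-point half-log range from 100 uM in 0.5% DMSO.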

Read-out in experiment [10]: Hypoxia-inducible factor 1-alpha (Homo sapiens) (UniProt Q16665)
Description: LTEA_HepaRG_HIF1A: Life Technologies and Expression Analysis (LTEA) Assay for Hypoxia-inducible factor 1 (HIF1A) Trancription factor using HepaRG (AID 2283503). In a few lines:
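HIF1A transcript level read by qRT-PCR (ACTB, GAPDH, POLR2A normalization) after 48 h chemical exposure of HepaRG cultures. Eight half-log concentrations, top 100 uM, 0.5% DMSO vehicle, duplicates; bidirectional curve fit against DMSO baseline.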

Read-out in experiment [11]: Glutathione S-Transferase (GSTA2), GSTA2 (gene 2939)
Description: LTEA_HepaRG_GSTA2: Life Technologies and Expression Analysis (LTEA) Assay for Glutathione S-Transferase (GSTA2) using HepaRG (AID 2283497). In outline:
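Oxidative-stress marker GSTA2 is quantified by TaqMan qRT-PCR in HepaRG cultures treated 48 h across an eight-point range to 100 uM. Expression is normalized to endogenous controls and compared with 0.5% DMSO vehicle.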

Read-out in experiment [12]: DNA damage-inducible transcript 3 (DDIT3), DDIT3 (gene 1649)
The experiment is described as follows: LTEA_HepaRG_DDIT3: Life Technologies and Expression Analysis (LTEA) Assay for DNA damage-inducible transcript 3 (DDIT3) using HepaRG (AID 2283488). In a few lines:
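Cells are human HepaRG liver cells treated for 48 h with eight half-log concentrations up to 100 uM in 0.5% DMSO. Transcript levels come from qRT-PCR normalized to three housekeeping genes, with activity fitted in both directions relative to vehicle.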

Read-out in experiment [13]: Cytochrome P450 3A7 (Homo sapiens) (UniProt P24462)
Description: LTEA_HepaRG_CYP3A7: Life Technologies and Expression Analysis (LTEA) Assay for CYP3A7 using HepaRG (AID 2283492). In a few lines: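 qRT-PCR of CYP3A7 in HepaRG lysates after 48 h treatment; concentration-response (8 points, max 100 uM) analysed bidirectionally relative to 0.5% DMSO controls.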

Read-out in experiment [14]: Heat shock 70 kDa protein 1 (HSPA1A), gene 3303
The experiment is described as follows: LTEA_HepaRG_HSPA1A: Life Technologies and Expression Analysis (LTEA) Assay for Heat shock 70 kDa protein 1 (HSPA1A) using HepaRG (AID 2283502). In a few lines:
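Cells were plated and cultured for 48 h, then switched to serum-free induction medium. Chemicals were added at eight half-log concentrations up to 100 uM for 48 h. RNA was then isolated and HSPA1A measured by qRT-PCR with bidirectional curve fitting against DMSO.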

Read-out in experiment [15]: 3-Hydroxy-3-Methylglutaryl-CoA Synthase 2 (HMGCS2), HMGCS2 (gene 3158)
The experiment is described as follows: LTEA_HepaRG_HMGCS2: Life Technologies and Expression Analysis (LTEA) Assay for 3-Hydroxy-3-Methylglutaryl-CoA Synthase 2 (HMGCS2) using HepaRG (AID 2283504). In outline:
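This steatosis marker was read as HMGCS2 mRNA change in HepaRG cells treated 48 h with up to 100 uM chemical. Normalisation used housekeeping genes; activity in either direction was fitted relative to 0.5% DMSO vehicle.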

Molecules are shown by their SMILES. The source made the active and inactive calls. The calls were made as follows: active = hit-call score of the fitted dose curve at least 0.9, where 1 is the maximum; inactive = score below 0.9.

Consider seven compounds from PubChem BioAssay (EPA / NIEHS).

Chain of Cytochrome P450 3A4 (Homo sapiens) (P08684 whole entry, looked up): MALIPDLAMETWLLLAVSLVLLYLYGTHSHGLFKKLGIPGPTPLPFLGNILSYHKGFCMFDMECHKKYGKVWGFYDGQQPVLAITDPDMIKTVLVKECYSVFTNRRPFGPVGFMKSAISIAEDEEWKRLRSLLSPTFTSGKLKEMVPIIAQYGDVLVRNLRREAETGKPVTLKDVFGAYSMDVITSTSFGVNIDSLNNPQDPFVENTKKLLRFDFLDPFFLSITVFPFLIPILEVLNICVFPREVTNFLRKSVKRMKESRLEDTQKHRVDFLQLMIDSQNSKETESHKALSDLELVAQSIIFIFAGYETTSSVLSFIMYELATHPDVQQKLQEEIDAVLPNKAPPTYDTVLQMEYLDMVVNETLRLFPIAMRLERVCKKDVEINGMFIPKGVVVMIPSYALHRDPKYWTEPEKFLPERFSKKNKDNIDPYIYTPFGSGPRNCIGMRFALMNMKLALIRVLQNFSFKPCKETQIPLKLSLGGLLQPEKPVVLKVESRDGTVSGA
Chain of Hypoxia-inducible factor 1-alpha (Homo sapiens) (Q16665 whole entry, looked up): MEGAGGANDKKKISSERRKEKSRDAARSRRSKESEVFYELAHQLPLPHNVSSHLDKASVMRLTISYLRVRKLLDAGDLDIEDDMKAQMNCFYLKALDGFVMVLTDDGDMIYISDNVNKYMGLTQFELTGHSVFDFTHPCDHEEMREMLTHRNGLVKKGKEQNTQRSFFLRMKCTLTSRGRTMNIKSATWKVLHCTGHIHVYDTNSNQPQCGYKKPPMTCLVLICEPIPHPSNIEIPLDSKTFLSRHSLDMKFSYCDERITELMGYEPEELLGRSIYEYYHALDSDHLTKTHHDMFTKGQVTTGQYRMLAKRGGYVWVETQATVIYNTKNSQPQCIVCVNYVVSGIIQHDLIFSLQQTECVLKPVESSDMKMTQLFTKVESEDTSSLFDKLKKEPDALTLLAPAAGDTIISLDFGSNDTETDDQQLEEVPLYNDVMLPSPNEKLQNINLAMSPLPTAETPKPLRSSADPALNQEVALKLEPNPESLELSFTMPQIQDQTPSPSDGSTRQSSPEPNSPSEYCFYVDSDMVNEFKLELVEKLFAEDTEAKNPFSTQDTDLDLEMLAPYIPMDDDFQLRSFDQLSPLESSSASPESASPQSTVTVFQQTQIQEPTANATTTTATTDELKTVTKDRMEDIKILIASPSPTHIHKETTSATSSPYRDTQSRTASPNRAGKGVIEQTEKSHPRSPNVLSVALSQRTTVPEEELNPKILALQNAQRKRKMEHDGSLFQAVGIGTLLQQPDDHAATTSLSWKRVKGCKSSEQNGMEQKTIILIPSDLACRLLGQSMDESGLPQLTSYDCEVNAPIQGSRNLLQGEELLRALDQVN
Chain of Cytochrome P450 3A7 (Homo sapiens) (P24462 whole entry, looked up): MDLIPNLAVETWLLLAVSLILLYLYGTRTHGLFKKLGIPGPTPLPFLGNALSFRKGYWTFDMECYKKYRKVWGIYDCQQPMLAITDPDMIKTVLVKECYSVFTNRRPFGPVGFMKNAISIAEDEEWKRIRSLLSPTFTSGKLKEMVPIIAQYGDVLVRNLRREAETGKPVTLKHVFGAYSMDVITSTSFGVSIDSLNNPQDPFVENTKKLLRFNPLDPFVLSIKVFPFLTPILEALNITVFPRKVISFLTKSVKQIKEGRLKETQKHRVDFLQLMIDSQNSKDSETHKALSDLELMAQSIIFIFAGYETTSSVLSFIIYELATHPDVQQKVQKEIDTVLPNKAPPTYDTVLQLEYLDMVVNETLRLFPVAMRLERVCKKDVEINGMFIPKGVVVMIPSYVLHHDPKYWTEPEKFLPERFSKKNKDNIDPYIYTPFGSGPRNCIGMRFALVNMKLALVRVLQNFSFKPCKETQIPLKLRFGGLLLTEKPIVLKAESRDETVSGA

In the case of `CNC(=S)S`, the call (with CYP2E1 (gene 1571); with CYP4A11 (gene 1579); in experiment [1]; in experiment [2]; in [3]; in [4]) was inactive. Further, the outcome (in the experiment with CYP3A5 (gene 1577); in experiment [5]; in experiment [6]; in experiment [7]; in [8]; in [9]) was inactive. The compound was classed as inactive in experiment [10].
For the compound `O=C(O)COc1nc(Cl)c(Cl)cc1Cl`, the result (in the experiment with CYP2E1 (gene 1571); with CYP4A11 (gene 1579); in [1]; in experiment [2]; in [3]; in [4]) was inactive. Besides, the compound was called inactive (in the experiment with CYP3A5 (gene 1577); in experiment [5]; in experiment [6]; in experiment [11]; in experiment [7]; in [8]). In addition, the call in [9] and in experiment [10] was inactive.
As usually defined, the AC50 is the midpoint of the concentration-response curve, whichever way the signal moves. `COc1ccc(C(c2ccc(OC)cc2)C(Cl)(Cl)Cl)cc1`: the half-maximal activity concentration (AC50) is 66 µM (active) in the experiment with CYP2E1 (gene 1571); 79 µM (active) with CYP4A11 (gene 1579); 75 µM (active) in [12]; 73 µM (active) in experiment [3]; 79.8 µM (active) in experiment [4]; 65.4 µM (active) in [5]. The AC50 in [6] was 71.9 µM (active); in experiment [11], 90.3 µM (active); in [7] it was 76.3 µM (active); in experiment [8], 56.2 µM (active). Also, the compound was called inactive (in experiment [2]; in experiment [13]; with CYP3A5 (gene 1577); in experiment [9]; in experiment [10]).
As to `COc1cnc(OC)n2nc(NS(=O)(=O)c3c(OCC(F)F)cccc3C(F)(F)F)nc12`, the AC50 with CYP2E1 (gene 1571) is 30.2 µM (active); in the experiment with CYP4A11 (gene 1579), 11.5 µM (active); in experiment [1], 8.2 µM (active); in [6], 9.46 µM (active). Also, the outcome (in experiment [2]; in experiment [3]; in experiment [4]; with CYP3A5 (gene 1577); in experiment [5]; in [7]) was inactive. Moreover, the compound was classed as inactive in [8], in experiment [9] and in experiment [10].
As to `COC(=O)C=C(C)OP(=O)(OC)OC`, the call (with CYP2E1 (gene 1571); in the experiment with CYP4A11 (gene 1579); in [1]; in experiment [2]; in [4]; with CYP3A5 (gene 1577)) was inactive. The compound was classed as inactive in experiment [5], in experiment [6], in [7], in experiment [8], in experiment [9] and in experiment [10]. In [3], the concentration at half-maximal activity (AC50) was 50 µM (active).
Turning to `CCc1nn(C)c(C(=O)NCc2ccc(C(C)(C)C)cc2)c1Cl`, the half-maximal activity concentration (AC50) is 0.507 µM (active) with CYP2E1 (gene 1571); 0.393 µM (active) with CYP4A11 (gene 1579); 13.3 µM (active) in experiment [1]; 50 µM (active) in experiment [2]; 50 µM (active) in experiment [3]; 88.9 µM (active) with CYP3A5 (gene 1577). Besides, the concentration at half-maximal activity (AC50) in experiment [5] is 5 µM (active); in [6], 0.677 µM (active); in experiment [11] it was 11.9 µM (active); in experiment [7], 50 µM (active); in experiment [8], 0.6 µM (active); in experiment [9], 4.76 µM (active). Besides, the outcome in experiment [4] and in experiment [10] was inactive.
With `CCOC(=O)C(Cl)Cc1cc(-n2nc(C)n(C(F)F)c2=O)c(F)cc1Cl` (configuration not stated), the compound was called inactive (with CYP2E1 (gene 1571); with CYP4A11 (gene 1579); in experiment [2]; in experiment [3]; in [4]; with CYP3A5 (gene 1577)). Besides, the result in [5], in experiment [6], in experiment [7], in experiment [8], in [9] and in [14] was inactive. The compound was classed as inactive in experiment [10] and in [15]. In addition, the AC50 in [1] was 18.7 µM (active).
